Several values for one entry are separate records, joined by “and”; a condition that tells them apart may be missing. Equal values may be shown once. Results filed as inconclusive are left out. Entries that show only a call come without a potency. Some structures have more than one record in an assay (separate samples or runs), and their calls can disagree. Activity calls are given as the source filed them. Calls come from the whole dose curve; as a rule, active = well fitted inhibition curve with a large enough effect; inconclusive = small, poorly fitted or top-dose-only effect; inactive = flat fitted curve, though single readings scatter.
How the values were obtained:
Experiment in all cases: qHTS profiling for inhibitors of Plasmodium falciparum proliferation (AID 504749); note: nearly all actives have a fitted effect of over 60% in size
Details in all cases: P. falciparum in erythrocytes, SYBR Green DNA, 72 h; series mostly up to 28.7 µM
[1] = system: ATS95
Method in brief: (§1)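 In a 72 h erythrocytic culture (37 C, humidified, 5% CO2) at 2.5% hematocrit and 0.3% starting parasitemia, compounds were tested; SYBR Green I in detergent lysis buffer stained parasite DNA overnight.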

[2] = system: CP201
Method in brief: as §1

[3] = system: CP203
Method in brief: as §1

[4] = system: CP215
Method in brief: as §1

[5] = system: CP247
Method in brief: as §1

[6] = system: CP260
Method in brief: as §1

[7] = system: CP266
Method in brief: as §1

[8] = system: CP291
Method in brief: as §1

[9] = system: CP297
Method in brief: as §1

[10] = system: CP325
Method in brief: as §1

[11] = system: CP335
Method in brief: as §1

[12] = system: DIV14
Method in brief: as §1

[13] = system: DIV17
Method in brief: as §1

[14] = system: DIV30
Method in brief: as §1

[15] = system: P93_24
Method in brief: as §1

[16] = system: PAD
Method in brief: as §1

[17] = system: PC26
Method in brief: as §1

[18] = system: 7G8
Method in brief: as §1

[19] = system: GB4
Method in brief: as §1

[20] = system: ICS
Method in brief: as §1
Potency is the fitted concentration of half-maximal effect.

Row | SMILES | Potency [1] | Potency [2] | Potency [3] | Potency [4] | Potency [5] | Potency [6] | Potency [7] | Potency [8] | Potency [9] | Potency [10] | Potency [11] | Potency [12] | Potency [13] | Potency [14] | Potency [15] | Potency [16] | Potency [17] | Potency [18] | Potency [19] | Potency [20]
1 | CCCSS/C(CCO)=C(/C)N(C=O)Cc1cnc(C)nc1N | inactive | inactive | inactive | inactive | inactive | inactive | inactive | inactive | inactive | inactive | inactive | inactive | inactive | inactive | inactive | inactive | inactive | – | – | –
2 | C[N+]12CCCC[C@@H]1CCC(=C(c1cccs1)c1cccs1)C2 (stereo not given in full) | – | – | 16.9 µM (active) | 15.1 µM (active) | 10 µM (active) | 11.2 µM (active) | – | 15.1 µM (active) | – | – | 12 µM (active) | 6.75 µM (active) | 10.7 µM (active) | 12 µM (active) | 7.94 µM (active) | 11.2 µM (active) | 15.1 µM (active) | 7.94 µM (active) | 7.57 µM (active) | –
3 | C[C@@H]1CC2C3CCC4=CC(=O)C=C[C@]4(C)[C@@]3(F)[C@@H](O)C[C@]2(C)[C@@]1(O)C(=O)COC(=O)c1cccc(S(=O)(=O)O)c1 (stereo not given in full) | inactive | inactive | inactive | inactive | inactive | inactive | inactive | inactive | inactive | inactive | inactive | inactive | inactive | inactive | inactive | inactive | inactive | – | inactive | inactive
4 | Cc1c(C)c2c(c(C)c1O)CCC(C)(CCCC(C)CCCC(C)CCCC(C)C)O2 (stereo not given) | inactive | inactive | inactive | inactive | inactive | inactive | inactive | inactive | – | inactive | inactive | inactive | inactive | inactive | inactive | inactive | inactive | – | inactive | –
5 | COc1ccc(S(=O)(=O)N2c3ccc(Cl)cc3[C@](O)(c3ccccc3Cl)[C@@H]2C(=O)N2CCC[C@H]2C(N)=O)cc1OC | inactive | inactive | inactive | inactive | inactive | – | inactive | inactive | inactive | inactive | – | – | – | inactive | – | – | – | 11.2 µM (active) | inactive | 10 µM (active)
6 | CNC1CCc2cc(OC)c(OC)c(OC)c2-c2ccc(OC)c(=O)cc21 (stereo not given) | inactive | inactive | inactive | inactive | – | inactive | inactive | inactive | inactive | inactive | inactive | – | – | – | – | inactive | inactive | – | inactive | –
7 | C[C@]12C=CC(=O)N[C@@H]1CC[C@@H]1C2CC[C@]2(C)C(C(=O)Nc3cc(C(F)(F)F)ccc3C(F)(F)F)CC[C@@H]12 (stereo not given in full) | – | inactive | inactive | – | inactive | 5.01 µM (active) | inactive | – | – | inactive | 3.79 µM (active) | – | – | inactive | inactive | inactive | inactive | 2 µM (active) | – | 3.16 µM (active)
8 | C#C[C@@]1(O)CC[C@@H]2[C@H]3CCC4=C/C(=N\O)CC[C@H]4[C@@H]3CC[C@]21CC | inactive | inactive | inactive | inactive | inactive | inactive | inactive | inactive | inactive | inactive | inactive | inactive | inactive | inactive | inactive | inactive | inactive | – | – | –
9 | CCOC(=O)C(CCc1ccccc1)NC(C)C(=O)N1Cc2cc(OC)c(OC)cc2CC1C(=O)O (stereo not given) | – | inactive | inactive | inactive | – | inactive | inactive | inactive | 10.7 µM (active) | inactive | – | 6.01 µM (active) | 5.36 µM (active) | 7.57 µM (active) | 5.01 µM (active) | 4.47 µM (active) | 6.75 µM (active) | 8.91 µM (active) | – | –
10 | CNC1=CN(O)C(c2ccccc2)=c2cc(Cl)ccc2=N1 | 5.01 µM (active) | 4.26 µM (active) and inactive | 4.26 µM (active) | 4.26 µM (active) and 10.7 µM (active) | – | 7.94 µM (active) and inactive | 4.78 µM (active) | 3.38 µM (active) | 4.26 µM (active) | – | 3.79 µM (active) | 1.51 µM (active) | 2.13 µM (active) | 4.26 µM (active) and inactive | – | – | 4.26 µM (active) | inactive | 953 nM (active) and 15.1 µM (active) | 3.98 µM (active)
11 | C[C@]12CCC(=O)C=C1[C@@H]1C[C@H]1[C@H]1[C@@H]3[C@@H]4C[C@H]4[C@@]4(CCC(=O)O4)[C@@]3(C)CC[C@@H]12 | inactive | inactive | inactive | – | inactive | inactive | inactive | inactive | inactive | inactive | inactive | – | inactive | – | inactive | – | inactive | – | inactive | –
12 | CC(C)CCCC(C)C1CC(=O)C2=C3CCC4CC(O)CCC4(C)C3CCC21C (stereo not given) | inactive | inactive | inactive | inactive | inactive | – | inactive | inactive | inactive | inactive | – | inactive | inactive | inactive | inactive | inactive | inactive | – | inactive | –
13 | CC1(C)SC2[C@@H](N=CN3CCCCCC3)C(=O)N2[C@H]1C(=O)O (stereo not given in full) | inactive | inactive | inactive | – | inactive | inactive | inactive | inactive | – | inactive | inactive | – | inactive | inactive | inactive | – | inactive | – | inactive | –
14 | CCN(CC)C(=O)[C@@]1(c2ccccc2)C[C@@H]1CN | inactive | inactive | inactive | inactive | inactive | inactive | inactive | inactive | inactive | inactive | inactive | – | – | inactive | inactive | inactive | – | – | inactive | inactive
15 | CC1CCC(O)C/C1=C\C=C1/CCCC2(C)C1CCC2C(C)/C=C/C(C)C(C)C (stereo not given) | inactive | inactive | inactive | inactive | – | inactive | inactive | inactive | – | inactive | – | – | – | – | – | – | – | – | – | 11.2 µM (active)
16 | OC[C@@H](O)C(O[C@@H]1O[C@@H](CO)[C@H](O)[C@H](O)[C@H]1O)[C@H](O)[C@@H](O)CO (stereo not given in full) | inactive | inactive | inactive | inactive | inactive | inactive | inactive | inactive | inactive | inactive | inactive | inactive | inactive | inactive | inactive | inactive | inactive | inactive | inactive | inactive
17 | CC(=O)O[C@]1(C(C)=O)CCC2C3CCC4=CC(=O)CCC4(C)C3(F)C(O)CC21C (stereo not given in full) | inactive | inactive | inactive | inactive | inactive | inactive | inactive | inactive | inactive | inactive | inactive | inactive | inactive | inactive | inactive | inactive | inactive | – | inactive | –
18 | C=C1/C(=C\C=C2/CCC[C@]3(C)[C@@H]([C@H](C)/C=C/[C@@H](O)C4CC4)CC[C@@H]23)C[C@@H](O)C[C@@H]1O | inactive | inactive | inactive | inactive | inactive | – | inactive | – | inactive | inactive | inactive | inactive | inactive | inactive | – | inactive | inactive | – | inactive | –
19 | COc1cc(/C=C2\CCC/C(=C\c3ccc(O)c(OC)c3)C2=O)ccc1O | 10 µM (active) | – | – | 15.1 µM (active) | 8.91 µM (active) | 12.6 µM (active) | – | – | 13.5 µM (active) | – | 12 µM (active) | 6.75 µM (active) | 9.53 µM (active) | 8.49 µM (active) | 12.6 µM (active) | 7.08 µM (active) | 10.7 µM (active) | 2 µM (active) | 12 µM (active) | 3.16 µM (active)
20 | C=C1C(n2cnc3c(=O)[nH]c(N)nc32)C[C@H](O)[C@H]1CO (stereo not given in full) | – | inactive | – | inactive | inactive | – | inactive | – | inactive | – | – | – | – | inactive | – | inactive | – | 12.6 µM (active) | – | –
21 | CCC(C)C(N)C(=O)O (stereo not given) | inactive | inactive | inactive | inactive | inactive | inactive | inactive | inactive | inactive | inactive | inactive | inactive | inactive | inactive | inactive | inactive | inactive | inactive | – | –
22 | C/C=C1/NN(CCCN2CCN(c3cccc(Cl)c3)CC2)C(=O)N1CCOc1ccccc1 | inactive | inactive | – | inactive | inactive | inactive | inactive | – | – | inactive | – | – | – | – | inactive | inactive | – | – | – | –
23 | C=C(CC[C@@H](C)[C@H]1CCC2[C@]1(C)CC[C@]13C[C@@]14CCC(OC(=O)/C=C/c1ccc(O)c(OC)c1)C(C)(C)[C@@H]4CC[C@@]23C)C(C)C (stereo not given in full) | inactive | inactive | inactive | inactive | inactive | inactive | inactive | inactive | inactive | inactive | inactive | inactive | inactive | inactive | inactive | inactive | inactive | – | inactive | inactive
24 | CC(C)(C)NC[C@H](O)CSc1nc(-c2ccc(C(N)=O)s2)cs1 | inactive | inactive | inactive | inactive | inactive | – | inactive | inactive | inactive | inactive | inactive | – | – | inactive | inactive | inactive | inactive | – | inactive | –
25 | OCC(O)C(O)C(O)C(O)CO (stereo not given) | inactive | inactive | inactive | inactive | inactive | inactive | inactive | inactive | inactive | inactive | inactive | inactive | inactive | inactive | inactive | inactive | inactive | inactive | inactive | inactive
26 | COC(=O)C1C2CC3c4[nH]c5cc(OC)ccc5c4CCN3CC2CC(OC)C1OC (stereo not given) | inactive | inactive | inactive | inactive | inactive | inactive | inactive | inactive | inactive | inactive | inactive | – | – | – | inactive | inactive | inactive | – | inactive | inactive
27 | CC1CN(c2c(F)c(N)c3c(=O)c(C(=O)O)cn(C4CC4)c3c2F)CC(C)N1 (stereo not given) | inactive | inactive | inactive | inactive | inactive | – | inactive | inactive | inactive | inactive | – | inactive | inactive | inactive | inactive | inactive | inactive | – | inactive | inactive
28 | C[C@]12CC[C@@H]3c4ccc(O)cc4CC[C@H]3[C@@H]1CCC2OC(=O)CCC1CCCC1 (stereo not given in full) | inactive | inactive | inactive | inactive | inactive | inactive | inactive | inactive | inactive | inactive | – | inactive | inactive | inactive | – | – | inactive | 10 µM (active) | inactive | 12.6 µM (active)

From PubChem BioAssay (NCATS)
